# Source: article PMC4336329 (PLoS ONE, 2015)
# Hit rate of the full screen: of about 310,000 compounds, about 2,200 (0.71%) showed an effect of 50% or more. The effect is printed as a negative number. Only a selection was taken, and strong results are over-represented in it overall.
# Target: human ether-à-go-go-related gene (hERG) potassium channel (human, UniProt Q12809)
# Assay: primary screen, population patch clamp on CHO cells stably expressing hERG; higher = less effect of the substance
# Sequence of human ether-à-go-go-related gene (hERG) potassium channel (Q12809 whole entry, looked up): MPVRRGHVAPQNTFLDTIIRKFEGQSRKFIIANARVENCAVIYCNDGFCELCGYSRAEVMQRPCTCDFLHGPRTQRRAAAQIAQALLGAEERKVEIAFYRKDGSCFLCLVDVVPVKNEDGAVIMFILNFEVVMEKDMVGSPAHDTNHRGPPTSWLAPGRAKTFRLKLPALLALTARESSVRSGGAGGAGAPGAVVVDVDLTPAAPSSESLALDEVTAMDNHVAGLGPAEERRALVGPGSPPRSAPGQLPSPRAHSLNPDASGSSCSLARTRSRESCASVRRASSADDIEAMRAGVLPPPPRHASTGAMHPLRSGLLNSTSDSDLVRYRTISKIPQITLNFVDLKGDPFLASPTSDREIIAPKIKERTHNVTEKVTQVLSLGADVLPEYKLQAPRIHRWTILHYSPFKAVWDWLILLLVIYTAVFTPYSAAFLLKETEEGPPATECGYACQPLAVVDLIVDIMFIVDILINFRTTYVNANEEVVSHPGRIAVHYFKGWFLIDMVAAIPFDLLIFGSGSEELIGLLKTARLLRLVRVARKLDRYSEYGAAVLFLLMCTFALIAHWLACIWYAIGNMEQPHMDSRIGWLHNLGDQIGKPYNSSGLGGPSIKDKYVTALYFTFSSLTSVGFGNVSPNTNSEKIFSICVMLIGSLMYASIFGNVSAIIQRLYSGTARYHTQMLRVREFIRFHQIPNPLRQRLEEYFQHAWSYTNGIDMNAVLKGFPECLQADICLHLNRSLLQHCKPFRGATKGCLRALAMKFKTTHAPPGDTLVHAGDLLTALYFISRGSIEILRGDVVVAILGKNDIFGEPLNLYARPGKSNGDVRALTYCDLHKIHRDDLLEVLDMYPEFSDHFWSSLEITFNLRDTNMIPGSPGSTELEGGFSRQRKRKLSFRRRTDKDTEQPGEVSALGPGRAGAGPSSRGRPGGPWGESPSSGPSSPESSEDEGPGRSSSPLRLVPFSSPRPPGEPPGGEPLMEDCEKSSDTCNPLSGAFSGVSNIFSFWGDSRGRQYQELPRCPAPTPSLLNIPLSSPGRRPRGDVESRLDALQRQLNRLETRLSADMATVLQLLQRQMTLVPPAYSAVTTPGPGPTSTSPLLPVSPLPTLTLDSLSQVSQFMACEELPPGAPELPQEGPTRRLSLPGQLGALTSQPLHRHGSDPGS
row,SMILES,"hERG current change (%, negative = inhibition) at 1uM [%]"
1,O=C(NCCN1CCN(c2ccccc2)CC1)c1cccn2c(=O)c3ccccc3nc12,-10.8
2,COc1ccc(OCC(=O)Nc2ccc3c(c2)nc(CCN2CCCCC2)n3C)cc1,-31.3
3,Cc1ccc(Oc2nc(C(F)(F)F)nc3ccccc23)cc1,6.66
4,COc1ccc(CCN(C)C/C=C/c2ccccc2)cc1OC,-43.3
5,COc1ccc(CNC(=O)C2(CC3CC(c4ccccc4)=NO3)CCN(C(=O)Cc3ccc(F)cc3)CC2)cc1 (centres unmarked),12.8
6,Cc1nc2ccccn2c1CN(C)C(=O)C1CCC(=O)N(Cc2cccc(F)c2)C1 (centres unmarked),-58
7,N#Cc1ccc(C2=CC(=O)C[C@H](c3ccc(F)cc3)C2)cc1,-61.4
8,CCOc1ccc(N2CC(C(=O)N3CCc4ccccc4C3)CC2=O)cc1 (centres unmarked),-67.1
9,COc1ccc(C2=NS(=O)(=O)N(C)C(C(=O)N3CCC(C(N)=O)CC3)=C2)cc1,-8.49
10,CC1CN(C(=O)c2c([N+](=O)[O-])cnn2C)CC(C)O1 (centres unmarked),1.78
11,O=C(N/C(=C/c1cccc([N+](=O)[O-])c1)C(=O)N1CCCC1)c1ccccc1,-0.775
12,O=C(OCc1ccc([N+](=O)[O-])cc1)c1cc([N+](=O)[O-])ccc1N1CCOCC1,-67.2
13,CCOC(=O)C1=C(C)OC(N)=C(C#N)C1c1ccc(C)o1 (centres unmarked),7.95
14,CC(OC(=O)C(C)Oc1ccccc1)C(=O)Nc1ccc(S(=O)(=O)N2CCCCC2)cc1 (centres unmarked),12.9
15,COc1ccc(OCCOC(=O)c2[nH]c(C)c(C(C)=O)c2C)cc1,8.51
16,Cc1cc(C)nc(SCC(=O)c2ccc(O)c(O)c2)n1,16
17,COc1ccc(Nc2nc(C)nc3c2nnn3Cc2ccccc2)cc1OC,4.84
18,CCOC(=O)c1oc2ccccc2c1NC(=O)COc1cccc(OC)c1,14.2
19,O=P(C(Cl)Cl)(N1CCOCC1)N1CCOCC1,17.8
20,CC(C)CCN1CCN(CCCc2ccccc2)CC1CCO (centres unmarked),-1.8
21,COc1cc(O)c(C(CCN2CCCCC2)c2ccc3c(c2)OCO3)c(OC)c1 (centres unmarked),-72.1
22,Cc1cc(NS(=O)(=O)c2ccc(NC(=O)COc3ccc(Cl)cc3Cl)cc2)no1,-0.394
23,COc1ccccc1Nc1nc(N)nc(CN2CCN(c3ccccc3)CC2)n1,-3.16

row,SMILES,"hERG current change (%, negative = inhibition) at 1uM [%]"
1,Cc1ccc(N2CC(C(=O)Nc3ccc(S(=O)(=O)N4CCOCC4)cc3)CC2=O)cc1Cl (centres unmarked),7.84
2,Cc1ccccc1CCN1CCCC(CN(C)C(=O)C(=O)c2ccco2)C1 (centres unmarked),-17.7
3,Cc1cccc(N(CC(O)CN2CCOCC2)S(=O)(=O)c2ccccc2)c1 (centres unmarked),11.2
4,Cc1cc(C)c(N2C(=O)C3C4CC(=O)C(c5ccccc54)C3C2=O)c(C)c1 (centres unmarked),3.35
5,CN(C)c1ccc(NC(=O)CSc2nc3ccccc3c(=O)n2CC2CCCO2)cc1 (centres unmarked),17.3
6,O=C(CN1CCN(CC(=O)Nc2cccc(F)c2)CC1)Nc1ccc(-c2ccccc2)cc1,13.6
7,c1ccc(-c2nnc3sc(-c4csc5c4CCCC5)nn23)cc1,4.3
8,COc1ccc(Cn2c(=N)c(C(=O)NCC3CCCO3)cc3c(=O)n4ccccc4nc32)cc1 (centres unmarked),-85
9,CCOc1ccc(C2NC(=O)c3n[nH]c(C)c32)cc1 (centres unmarked),9.09
10,Cc1cccc(C(=O)Nc2cccc3cccnc23)c1,17.4
11,COc1ccc(CCNCC(O)COc2cccc(C(C)=O)c2)cc1OC.O=C(O)C(=O)O (centres unmarked),16
12,CCOC(=O)N1CCC(NC(=O)C2CCCN(Cc3nc(-c4ccc(CC)cc4)oc3C)C2)CC1 (centres unmarked),-39.3
13,CCC(C)N(C)Cc1cccc(C2(O)CCN(S(=O)(=O)c3ccc(F)c(C)c3)CC2)c1 (centres unmarked),-71.2
14,Cn1cccc1/C=N/N1CCN(c2ccccc2)CC1,18.1
15,O=C(Nc1ccncc1)C1COc2ccccc2O1 (centres unmarked),1.88
16,CCOC(=O)N1CCc2c(sc(NC(=O)CN3CCN(C)CC3)c2C(=O)Nc2ccccc2)C1,-85.6
17,CC1C(=O)C(C)C(c2ccc([N+](=O)[O-])cc2)NC1c1ccc([N+](=O)[O-])cc1 (centres unmarked),-4.32
18,CCOc1ccc(S(=O)(=O)NN=C2CCN(C(C)=O)CC2)cc1,2.55
19,CC1(C)Cc2c(cnn2-c2cccc(F)c2)C(NC(=O)c2csnn2)C1 (centres unmarked),-85
20,O=C(Nc1nc(-c2cccs2)cs1)c1ccc(Cl)s1,-6.43
21,C/C(=N\NC(=O)c1ccccc1)c1ccc(-n2ccnc2)cc1,8.54
22,CN(CC1CCCN(CCc2ccc(Cl)cc2)C1)C(=O)C(=O)c1ccco1 (centres unmarked),-72.5
23,Cc1ccc2nc(-c3ccccn3)oc2c1,12.6

row,SMILES,"hERG current change (%, negative = inhibition) at 1uM [%]"
1,COc1ccc(N2CCN(C(=O)c3ccc(N4CCCCS4(=O)=O)cc3)CC2)cc1,10.7
2,O=C(O)C(=O)O.O=[N+]([O-])c1ccc(OCCCCN2CCc3ccccc3C2)cc1,-81.1
3,Cl.c1ccc(CNc2nc(N3CCN(Cc4ccccc4)CC3)nc3ccccc23)cc1,10.4
4,Cc1ccccc1[C@]1(C)ON(c2ccccc2C(F)(F)F)C1=O,14.2
5,CCOCCN1CCN(c2c(CC)c(C)nc3cc(-c4cc(OC)cc(OC)c4)nn23)CC1,-14
6,CCCN(CC(=O)Nc1cc(C)on1)S(=O)(=O)c1cccc(C(F)(F)F)c1,11.3
7,COc1ccccc1OCC(=O)NCCS(=O)(=O)N1CCN(c2ccc(F)cc2)CC1,-3.49
8,COC(=O)c1cc(NC(=O)Cc2ccc(OC)cc2)cc(C(=O)OC)c1,14.7
9,CN(C)CCNC(=O)/C(=C/c1ccc(-c2ccc(Cl)cc2Cl)o1)NC(=O)c1ccccc1,-7.71
10,S=C(Nc1ccccc1)Nc1ccc(Br)cc1,14.5
11,CC(=O)Nc1ccc(OS(=O)(=O)c2ccc(Cl)cc2)cc1,-1.62
12,Cc1ccc(S(=O)(=O)c2cc3c(=O)n4ccccc4nc3n(CC3CCCO3)c2=N)cc1C (centres unmarked),9.33
13,COc1ccc(-c2csc(N3C(=O)C4C5c6ccccc6C(c6ccccc65)C4C3=O)n2)cc1 (centres unmarked),11.9
14,Cc1ccc(CN2CCN(Cc3ccccc3)C(CCO)C2)s1 (centres unmarked),-26.7
15,COc1cc(CN2CCC(n3nccc3NC(=O)CCCc3ccccc3)CC2)ccc1O,-5.54
16,CCCn1ncc(CN2CCC(C(=O)Nc3cccc(-c4cccc(F)c4)c3)CC2)c1C,-60.6
17,Cc1ccc(CS(=O)(=O)Cc2ccc(C(=O)N3CCC4(CC3)OCCO4)o2)cc1,-1.4
18,CC(C)c1cc(NCCCN2CCOCC2)n2c(nc3ccccc32)c1C#N,-55.7
19,CCN1CCC(=NNC(=O)CC23CC4CC(CC(C4)C2)C3)CC1,11.5
20,COc1ccc(C(=O)NC2CC2)cc1OC1CCN(Cc2cnn(C)c2)CC1,6.61
21,OC(COc1ccc(OCC(O)CN2CCCCC2)cc1)CN1CCCCC1 (centres unmarked),18.1
22,CCN1CCN(c2nc(-c3ccccn3)nc3ccccc23)CC1,-17.5
23,Cc1ccc(C(=O)N/C(=C/c2cccs2)C(=O)N2CCCCCC2)cc1,-13.9

row,SMILES,"hERG current change (%, negative = inhibition) at 1uM [%]"
1,O=C(C[n+]1cccc2ccccc21)c1ccc([N+](=O)[O-])cc1.[Br-],-53.8
2,O=C(CN1CCCCC1)Nc1cc(Cl)ccc1Cl,-0.089
3,CCOC(=O)N1CCN(Cc2nc(N)nc(Nc3ccc(OC)cc3)n2)CC1,-9.74
4,Cc1ccc(C(=O)NNC(=O)c2n[nH]c(=O)c3ccccc23)cc1C,5.71
5,CN1CC(=O)Nc2ccc([N+](=O)[O-])cc2C1=O,17.6
6,Cn1c(Nc2ccccc2)nc2ccccc21,8.25
7,Cc1cc(-c2ccco2)n(CC(=O)NCCCc2ccccc2)n1,14.3
8,CC[C@]12CCCN3CCc4c(n(c5ccccc45)[C@@](O)(C(=O)OC)C1)[C@@H]32,-85.4
9,Cn1c(CSCc2ccc(Cl)c(Cl)c2)nnc1SCC(=O)Nc1nccs1,2.81
10,CC(C)Cc1cc(CN2CCCC(CO)(Cc3cccc(Cl)c3)C2)[nH]n1 (centres unmarked),-14.7
11,CCOc1cc(/C=C2\C(=O)ON=C2c2ccccc2)cc(Br)c1O,10.4
12,C/C(=N\N=C(c1ccccc1)c1ccccc1)c1ccco1,5.46
13,Nc1c2c(nc3ccn(-c4ccccc4)c(=O)c13)CCCCC2,-37.1
14,Cc1nnc(NC(=O)CN2C(=O)c3ccccc3S2(=O)=O)s1,7.28
15,CCOC(=O)C1=C(CSc2nncn2C)NC(=O)NC1c1cc(OCC)ccc1OCC (centres unmarked),5.34
16,CCOC(=O)CNC(=O)Cn1cnc2c(nnn2-c2cccc(Cl)c2)c1=O,-0.825
17,O=C(NCCn1cccn1)c1ccc(OC2CCN(CCc3ccccc3)CC2)cc1,-1.71
18,O=C(Cc1ccc([N+](=O)[O-])cc1)Nc1ccc2c(c1)CCC2,10.4
19,Cc1ccc2nc3nc(NCC4CCCO4)c(C(=O)NC4CCCCC4)cc3c(=O)n2c1 (centres unmarked),-76.8
20,O=c1cc(-c2ccccc2)oc2ccccc12,13
